Records with an inconclusive call do not appear. A call without a number means that no potency is given here. The source made the active and inactive calls. The call rests on the fitted dose curve; in most records, active means well fitted cell-killing curve with a large enough effect; inconclusive means small, poorly fitted or top-dose-only effect, or effect the other way; inactive means flat fitted curve, though single readings scatter.
test system: C33A; test: Primary qHTS to identify gynecologic anti-cancer compounds using libraries of approved drugs and bioactive compounds (AID 1345084); settings: Gynecologic cancer cell panel viability, ATPlite luminescence, 48 h; series mostly up to 57.5 µM; further: nearly all actives have a fitted effect of over 55% in size
Outline: (§1)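 ATP-based viability (ATPlite), 1,000 cells/well, 16 h pre-incubation, 48 h compound at 37 C, 5% CO2, 15 min RT before read.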

SMILES	Potency
C/C(=C/CO)CC[C@H]1[C@]2(C)C[C@H](O)CC(C)(C)[C@H]2CC[C@]1(C)O	inactive
C[C@@H]1O[C@@H](O[C@@H]2\C=C/C=C\C=C/C=C\C[C@H](C)OC(=O)/C=C\[C@H]3O[C@@H]3C[C@H](O)C[C@]3(O)C[C@@H](O)[C@@H](C(=O)O)[C@H](C2)O3)[C@H](O)[C@H](N)[C@@H]1O	inactive
COc1cc(C)c(C(=O)O[C@@H]2[C@H](O)[C@@H](CO)O[C@H]2n2ccc(=O)[nH]c2=O)c(OC)c1	inactive
C=C(CCO)C(=O)OCC1OCC(OC(=O)C(=C)CCO[C@@H]2O[C@H](CO)[C@@H](O)[C@H](O)[C@H]2O)C(O)C1O (stereo not given in full)	inactive
COc1ccc(/C=C/C(=O)N2CCCC2)cc1	inactive
C[C@@H]1O[C@@H](OC[C@H]2O[C@@H](OCc3ccccc3)[C@H](O)[C@@H](O)[C@@H]2O)[C@H](O)[C@H](O)[C@H]1O	inactive
CC(=O)O[C@@H]1C=C2[C@H](CC[C@@]3(C)[C@@]2(O)CC[C@H]2Cc4c([nH]c5ccccc45)[C@@]23C)O[C@@H]1C(C)(C)O	inactive
Cc1cc(Cn2cnc3c2CC(C(=O)O)N(C(=O)C(c2ccccc2)c2ccccc2)C3)ccc1N(C)C (stereo not given)	inactive

test system: CAOV3; test: as above; settings: Gynecologic cancer cell panel viability, ATPlite luminescence, 48 h; series mostly up to 57.5 µM
Outline: as §1

SMILES	Potency	activity change, negative = cytotoxicity
COc1cccc(Cn2ncc3c4sc(S(C)=O)cc4n(C)c3c2=O)c1 (stereo not given)	inactive	–
CC(C)CC(=O)O[C@@H]1O[C@H](CO)[C@@H](O[C@H]2O[C@H](C)[C@@H](N[C@H]3C=C(CO)[C@@H](O[C@H]4O[C@H](CO)[C@@H](O[C@H]5O[C@H](CO)[C@@H](O[C@H]6O[C@H](CO)[C@@H](O)[C@H](O)[C@H]6O)[C@H](O)[C@H]5O)[C@H](O)[C@H]4O)[C@H](O)[C@H]3O)[C@H](O)[C@H]2O)[C@H](O)[C@H]1O	–	1.97% [at 11.6 µM] (inactive)
COc1ccc(C2COc3cc(O)ccc3C2)c(O)c1OC (stereo not given)	inactive	–
CCN1CCN(C(=O)N[C@@H](C(=O)N[C@@H]2C(=O)N3[C@@H]2SC(C)(C)[C@@H]3C(=O)O)c2ccccc2)C(=O)C1=O	inactive	–
COc1ccc(/C=C/C(N)=O)cc1OC	inactive	–
N[C@@H](CC(=O)Nc1ccc(Oc2cc(F)c(F)cc2Br)cc1)C(=O)O	inactive	–
COc1cc(O)cc2c1C(=O)OC(C)C2 (stereo not given)	inactive	–
COc1cc(/C=C/C(=O)O[C@@H]2C[C@](O)(C(=O)O)C[C@@H](O)[C@H]2O)ccc1O	inactive	–
Cc1cn(C[C@H](N)C(=O)O)c(=O)n(Cc2ccsc2C(=O)O)c1=O	inactive	–
CC(O)C1CCC2C3CCC4CC(OC5OC(C(=O)O)C(O)C(O)C5O)CCC4(C)C3CCC12C (stereo not given)	inactive	–
C/C=C1/[C@H](O[C@@H]2O[C@H](CO)[C@@H](O)[C@H](O)[C@H]2O)OC=C2C(=O)O[C@@H]3C[C@@H](C(C)CO)[C@H](COC(=O)C[C@H]21)[C@H]3C (stereo not given in full)	inactive	–
COc1ccc(NC(=O)c2ccc(-c3ccc(C(N)=O)cc3C)cc2)cc1N1CCN(C)CC1	inactive	–
Cc1cccc(-c2nn3c(c2-c2ccnc4ccc(C(N)=O)cc24)CCC3)n1	inactive	–
CC1(C)CC[C@]2(C(=O)OC3OC(CO)C(O)C(O)C3O)CC[C@]3(C)C(=CCC4[C@@]5(C)C[C@@H](O)[C@H](OC6OC(C(=O)O)C(O)C(O)C6O)C(C)(C)C5CC[C@]43C)[C@@H]2C1 (stereo not given in full)	–	-8.39% [at 11.6 µM] (inactive)
O=C(NCC(=O)N1CCCC1)Nc1ccc2ccccc2c1	inactive	–
O=C(c1c2ccccc2cc2ccccc12)N1CCC(N2CCC[C@@H](C(=O)N3CCOCC3)C2)CC1	inactive	–
CC(C)c1ccc2c(c1)C(O)CC1C(C)(CO)CCCC21C (stereo not given)	inactive	–
C=CCc1cc(OC)c(OC(C)C(O)c2ccc(O)c(OC)c2)c(OC)c1 (stereo not given)	inactive	–
COc1cc(O)cc(O[C@@H]2O[C@H](CO)[C@@H](O[C@@H]3OC[C@](O)(CO)[C@H]3O)[C@H](O)[C@H]2O)c1OC	inactive	–
CC1(C)COC(=O)[C@@H]1O[C@@H]1O[C@H](CO)[C@@H](O)[C@H](O)[C@H]1O	inactive	–
C[C@@H]1O[C@@H](O[C@H]2[C@@H]3C=CO[C@@H](O[C@@H]4O[C@H](CO)[C@@H](O)[C@H](O)[C@H]4O)[C@@H]3[C@@]3(CO)O[C@@H]23)[C@H](O)[C@H](O)[C@H]1OC(=O)/C=C/c1ccc(O)cc1	inactive	–
Cc1c(NC(=O)N2CCOCC2)ccc2c1c1ccccc1n2C(C)C	inactive	–

— PubChem BioAssay (NCATS)
